From PubChem BioAssay (NCATS)
Inconclusive results are not listed. Calls of active or inactive are those of the source. The call rests on the fitted dose curve; in most records, active means well fitted inhibition curve with a large enough effect; inconclusive means small, poorly fitted or top-dose-only effect; inactive means flat fitted curve, though single readings scatter.

These molecules were tested on NIH3T3 (assay: Cytotoxic Profiling of Annotated Libraries Using Quantitative High-Throughput Screening (AID 1296008; further: nearly all actives have a fitted effect of over 60% in size)). Conditions: Five cell lines viability, CellTiter-Glo ATP luminescence, 48-72 h; max response: stronger effect = lower value.
In short: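 Cells exposed to compounds for 48 or 72 hr at 37 degrees Celsius. Viability read as ATP-coupled luminescence with CellTiter-Glo after 10 min at room temperature.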
On the % scale 0 is the no-effect control and ±100 the full control effect; potency means the concentration at half of the fitted maximal effect.

Row | SMILES | max response | Potency
1 | Cc1cc(N2CCN([C@@H]3CN[C@H](C(=O)N4CCSC4)C3)CC2)n(-c2ccccc2)n1 | -22.8% (inactive) | –
2 | CC1OC(OC2CCC3(C)C(CCC4(C)C3CC=C3C5CC(C)(C)CCC5(C(=O)OC5OC(CO)C(O)C(O)C5O)CCC34C(=O)O)C2(C)C)C(O)C(O)C1O (centres undefined) | -6.15% (inactive) | –
3 | C[C@@H]1O[C@@H](O[C@@H]2[C@@H](O)[C@H](O[C@H]3[C@H](O[C@H]4CC[C@@]5(C)C(CC[C@]6(C)C5CC=C5[C@@H]7CC(C)(C)CC[C@]7(C(=O)O[C@@H]7O[C@H](CO)[C@@H](O)[C@H](O)[C@H]7O[C@@H]7O[C@@H](C)[C@H](O[C@@H]8O[C@@H](C)[C@H](O)[C@@H](O)[C@H]8O)[C@@H](O)[C@H]7O)CC[C@]56C)[C@@]4(C)CO)O[C@H](C(=O)O)[C@@H](O)[C@@H]3O)O[C@H](CO)[C@H]2O)[C@H](O)[C@H](O)[C@H]1O (some centres undefined) | 2.85% (inactive) | –
4 | CCc1cnn2c(NCc3ccc[n+]([O-])c3)cc(N3CCCCC3CCO)nc12 (centres undefined) | – | 65.1 nM (active)
5 | COc1c2c(c(C)c3c1C(=O)OC3)OC1(C)CC(O)C34OC(OC)(OC3(C)C)C(O)CC4(C)C1C2 (centres undefined) | -1.37% (inactive) | –
6 | C[C@@H]1O[C@@H](O[C@H]2[C@H](O[C@H]3[C@H](O[C@H]4CC[C@@]5(C)C(CC[C@]6(C)C5CC=C5[C@@H]7CC(C)(C)C[C@@H](O)[C@]7(C)CC[C@]56C)[C@@]4(C)CO)O[C@H](C(=O)O)[C@@H](O)[C@@H]3O)OC[C@H](O)[C@@H]2O)[C@H](O)[C@H](O)[C@H]1O (some centres undefined) | -4.51% (inactive) | –
7 | COc1cc2c(cc1OC)CC(=O)N(CCCNC[C@H]1Cc3cc(OC)c(OC)cc31)CC2 | -0.121% (inactive) | –
8 | C[C@@H]1C[C@H]2O[C@@H]2/C=C\C=C\C(=O)Cc2c(Cl)c(O)cc(O)c2C(=O)O1 | – | 1740 nM (active)
9 | COC(=O)c1ccnc(-c2cc(C(=O)NCCc3ccccc3)ccn2)c1 | 1.58% (inactive) | –
10 | C1CCC[C@H]2CCCN3CC[C@@H](CCCCCC[C@@H]4CCCN5CC[C@@H](CC1)O[C@@H]45)O[C@@H]23 | 2.62% (inactive) | –
11 | Cc1c(F)cc(C(=O)NC2CC2)cc1-c1c(F)cn2c(C(C)(C)C)nnc2c1F | -8.04% (inactive) | –
12 | CC(=O)OC1C(OC(=O)c2ccccc2)C2C(C)(C)CC(=O)CC2(C)C23CCC(C)(C2)C(O)CC13 (centres undefined) | -5.55% (inactive) | –
13 | CC(=O)O[C@@H]1C[C@H](O)[C@@]23CO[C@H](O)[C@]1(C)C2C[C@@H](O)[C@]1(C)C3C(=O)[C@H](OC(C)=O)[C@@]2(C)[C@H](c3ccoc3)C[C@H]3O[C@]321 (some centres undefined) | – | 432 nM (active)
14 | O=C(NCc1ccc(F)cc1)C(=O)c1c[nH]c2ccccc12 | -16.4% (inactive) | –
15 | O=C(OC[C@@]1(O)CO[C@@H](O[C@H]2[C@H](Oc3ccc(O)cc3)O[C@H](CO)[C@@H](O)[C@@H]2O)[C@@H]1O)c1ccc(O)cc1 | -2.03% (inactive) | –
16 | C[C@@H]1O[C@@H](O[C@H]2[C@H](OC(=O)[C@]34CCC(C)(C)C[C@H]3C3=CCC5[C@@]6(C)CC[C@H](O[C@@H]7O[C@H](C(=O)O)[C@@H](O)[C@H](O)[C@H]7O[C@@H]7O[C@H](CO)[C@H](O)[C@H](O)[C@H]7O)[C@@](C)(C=O)C6CC[C@@]5(C)[C@]3(C)C[C@H]4O)O[C@H](C)[C@H](O[C@@H]3O[C@H](C)[C@H](O)[C@H](O)[C@H]3O)[C@@H]2O)[C@H](O)[C@H](O)[C@H]1O[C@@H]1OC[C@@H](O)[C@H](O[C@@H]2O[C@H](CO)[C@@H](O)[C@H](O)[C@H]2O)[C@H]1O (some centres undefined) | 3.95% (inactive) | –
17 | CC1=C(C(=O)O[C@@H]2O[C@H](COC3OCC(O)C(O)C3O)[C@@H](O)[C@H](O)[C@H]2O)C(C)(C)CCC1 (some centres undefined) | -7.14% (inactive) | –
18 | C=C1C(=O)O[C@@H]2C[C@H](C)[C@@]3(O)C=C(C(C)=O)[C@]4(CC3C[C@H]12)C(=O)O[C@H]1C[C@@H](C)C(CCC(C)=O)=CC[C@H]14 (some centres undefined) | -0.126% (inactive) | –
19 | CC(O)(CC(=O)O)CC(=O)OCc1ccc(O[C@@H]2O[C@H](CO)[C@@H](O)[C@H](O)[C@H]2O)cc1 (some centres undefined) | -5.49% (inactive) | –
20 | CC(O)CO[C@@H]1O[C@H](CO)[C@@H](O)[C@H](O)[C@H]1O (some centres undefined) | 0.151% (inactive) | –

Row | SMILES | max response | Potency
21 | C/C=C/c1cc(OC)c2c(c1)[C@@H](C)[C@@H](c1ccc(O)c(OC)c1)O2 | -61.9% (inactive) | –
22 | COC(=O)c1c(C)cc(OC(=O)c2c(C)cc(OC)cc2OC)cc1O[C@@H]1O[C@H](CO)[C@@H](O)[C@H](O)[C@H]1O | -1.71% (inactive) | –
23 | CCCCc1nc2cc(/C=C/C(=O)NO)ccc2n1CCN(CC)CC | – | 5170 nM (active)
24 | C=C1C(=O)O[C@@H]2C/C(C)=C\C(=O)/C=C(\C)[C@@H](OC(=O)/C(C)=C\C)[C@H](O)[C@@H]12 | – | 10100 nM (active)
25 | COc1cc2oc(-c3ccc(O)cc3O)cc2c(OC)c1CC=C(C)C | 2.22% (inactive) | –
26 | CC(=O)O[C@@H]1[C@@H](CO)O[C@@](CO)(O[C@H]2O[C@H](COC(=O)/C=C/c3ccccc3)[C@@H](O)[C@H](O)[C@H]2O)[C@H]1O | 1.35% (inactive) | –
27 | COc1c(C)c(OCC(O)C(C)(C)O)cc2c1COC2=O (centres undefined) | -1.75% (inactive) | –
28 | COC(=O)c1ccccc1O[C@@H]1O[C@H](CO)[C@@H](O)[C@H](O)[C@H]1O[C@@H]1O[C@@H](C)[C@H](O)[C@@H](O)[C@H]1O | 0.854% (inactive) | –
29 | O=C(/C=C\n1cnc(-c2cc(C(F)(F)F)cc(C(F)(F)F)c2)n1)N1CC(F)(F)C1 | – | 1840 nM (active)
30 | COc1cc2ncnc(Nc3cccc(Cl)c3F)c2cc1OC(=O)N1CCN(C)C[C@H]1C | -86.1% (inactive) | –
31 | O=C1Nc2ccccc2C(O)(c2ccccc2)C1O (centres undefined) | -2.57% (inactive) | –
32 | Cc1cc(Nc2nc(NC(C)c3ncc(F)cn3)ncc2Cl)n[nH]1 (centres undefined) | -5.45% (inactive) | –
33 | CC1CC[C@]2(C(=O)O)CC[C@]3(C(=O)O)C(=CCC4[C@@]5(C)CC[C@H](OC6OC(C)C(O)C(OC7OC(CO)C(O)C(O)C7O)C6O)C(C)(C)C5CC[C@]43C)C2C1C (some centres undefined) | 2.41% (inactive) | –
34 | CC12CCC(C(OC3OC(COC4OCC(O)(CO)C4O)C(O)C(O)C3O)C1)C(C)(C)O2 (centres undefined) | 0.27% (inactive) | –
35 | COc1cc(C2Oc3c(OC)cc(CCCO)cc3C2CO)ccc1O[C@H]1O[C@H](C)[C@@H](O)[C@H](O)[C@@H]1O (some centres undefined) | 2.77% (inactive) | –
36 | CNC(=S)NS(=O)(=O)c1cc(CCNC(=O)c2cc(Cl)ccc2OC)ccc1OC | -5.29% (inactive) | –
37 | Cc1ccc(Cc2c(C)nc3nc(SCC(=O)NCCN4CCNCC4)nn3c2C)cc1 | -3.32% (inactive) | –
38 | CC(C)CC(=O)O[C@@H]1OC=C(CO[C@@H]2O[C@H](CO)[C@@H](O)[C@H](O)[C@H]2O)[C@H]2[C@@H]3O[C@H]3[C@@](O)(CO)[C@@H]12 | 2.35% (inactive) | –
39 | C[C@@H]([C@@H](O)c1ccc(O)cc1)N1CCC(O)(c2ccccc2)CC1 | 1.49% (inactive) | –
